PubChem BioAssay (NCATS)
Results filed as inconclusive are left out. Unmarked numbers belong to inactive results. Active and inactive are the calls of the source. The call rests on the fitted dose curve; in most records, active means well fitted inhibition curve with a large enough effect; inconclusive means small, poorly fitted or top-dose-only effect; inactive means flat fitted curve, though single readings scatter.

These molecules were tested on NIH3T3 (assay: Cytotoxic Profiling of Annotated Libraries Using Quantitative High-Throughput Screening (AID 1296008; further: nearly all actives have a fitted effect of over 60% in size)). Settings: Five cell lines viability, CellTiter-Glo ATP luminescence, 48-72 h; max response: active compounds read low.
Procedure, shortened: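 Cells exposed to compounds for 48 or 72 hr at 37 degrees Celsius. Viability read as ATP-coupled luminescence with CellTiter-Glo after 10 min at room temperature.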
On the % scale 0 is the no-effect control and ±100 the full control effect; potency means the concentration at half of the fitted maximal effect.

Point of comparison: `COc1c2c(c(C)c3c1C(=O)OC3)O[C@@]1(C)CCC3(C(C)(C)O)OC(=O)CC[C@]3(C)[C@H]1C2` (stereo partly specified), max response -21.1%. Against it:
- NC(=O)c1cccc2cn(-c3ccc(C4CCCNC4)cc3)nc12 (stereo unspecified) — higher, -14%
- CNS(=O)(=O)CC1CCC(N(C)c2ncnc3[nH]ccc23)CC1 (stereo unspecified) — higher, -10.7%
- CC(C(O)/C=C/C(C)(C)O)C1CCC2(C)C3C(=O)C=C4C(CCC(O)C4(C)C)C3(C)CCC12C (stereo unspecified) — higher, 4.41%
- CC1(C)CC2C=C(C(=O)O)C3COC(=O)C(O)(CO)C23C1 (stereo unspecified) — higher, -0.118%
- CC(C)=CCC[C@](C)(O[C@@H]1O[C@H](CO)[C@@H](O)[C@H](O)[C@H]1O)[C@H]1CC[C@]2(C)[C@@H]1[C@H](O)CC1[C@@]3(C)CC[C@H](O)C(C)(C)C3[C@@H](O[C@@H]3O[C@H](CO)[C@@H](O)[C@H](O)[C@H]3O)C[C@]12C (stereo partly specified) — higher, -17.5%
- OC[C@@]1(O)CO[C@@H](OC[C@H]2O[C@@H](Oc3c[nH]c4ccccc34)[C@H](O)[C@@H](O)[C@@H]2O)[C@@H]1O — higher, 1.55%
- CC(C)NCC(C(=O)N1CCN(c2ncnc3c2C(C)CC3O)CC1)c1ccc(Cl)cc1 (stereo unspecified) — higher, 3.08%
- CC(=O)OC1C[C@@]2(C)[C@@H](CC[C@@H](C)[C@]23Cc2c(O)cc4c(c2O3)CNC4=O)C(C)(C)[C@@H]1O (stereo partly specified) — higher, 1.15%
- C=C1CC2C(C)(CCC(=O)O)C(C(C)(C)O)CCC2(C)C2C(=O)OC(C)(C(=O)OC)C(=O)C12C (stereo unspecified) — higher, -2.52%
- CC1=CC(=O)CC(C)(C)C1/C=C/C(C)O[C@@H]1O[C@H](CO)[C@@H](O)[C@H](O)[C@H]1O[C@@H]1OC[C@](O)(CO)[C@H]1O (stereo partly specified) — higher, 3.26%
- C[C@@H]1O[C@@H](O[C@@H]2CO[C@@H](O[C@H]3CC[C@@]4(C)C(CC[C@]5(C)C4CC=C4[C@@H]6CC(C)(C)CC[C@]6(C(=O)O[C@@H]6O[C@H](CO)[C@@H](O)[C@H](O)[C@H]6O)CC[C@]45C)[C@]3(C)CO)[C@H](O)[C@H]2O[C@@H]2O[C@H](CO)[C@@H](O)[C@H](O)[C@H]2O)[C@H](O)[C@H](O)[C@H]1O (stereo partly specified) — higher, 2.94%
- C=CC[C@]12C[C@@H](OC)C(=O)C(OC)=C1O[C@@H](c1cc(OC)c3c(c1)OCO3)[C@@H]2C — higher, -4.29%

For `C[C@H]1[C@H](O)O[C@@H]2O[C@@]3(C)CC[C@H]4[C@H](C)CC[C@@H]1[C@@]24OO3`, the Potency was 13000 nM (active).
For `CC(=O)O[C@H]1C(=O)[C@@]2(C)[C@H]([C@H](OC(=O)c3ccccc3)[C@]3(O)C[C@H](OC(=O)[C@H](O)[C@@H](NC(=O)c4ccccc4)c4ccccc4)C(C)=C1C3(C)C)[C@]1(OC(C)=O)CO[C@@H]1C[C@@H]2O`, the Potency was 31 nM (active).
For `COc1cccc(Nc2ncnn3ccc(CN4CC[C@@H](N)[C@H](O)C4)c23)c1`, the Potency was 517 nM (active).
